Data reported in PubChem BioAssay AID1069 (NMMLSC, 2008).
Activity calls are given as the source filed them.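 How the source made its calls: active means high combined rank on largest and smallest cell-count-weighted shift across three tests, rank score above 45, floors 50 and 25 (some results past the limit were not filed as active); inactive means the rest.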

Assay: activators of LNCaP cell differentiation, retest, confirmation, side scatter shift, flow cytometry (AID 1069);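 further: LNCaP human prostate cancer cells in low-serum medium with charcoal-stripped FBS; percent of cells with raised granularity gated so DMSO controls show 10%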
Conditions: 4 d, stronger effect = higher value

| SMILES | side scatter shift (at 100 µM) | side scatter shift (side scatter shift, at 10 µM) |
| --- | --- | --- |
| O=C(NCCCN1CCN(c2ccccc2F)CC1)C1CCN(S(=O)(=O)c2cccs2)CC1 | 22.7% (inactive) | 3.7% |
| CN(C(=O)c1ccccn1)c1nnc(-c2cccnc2)s1 | 8.3% (inactive) | 2.1% |
| COCCn1c(=O)[nH]c2cc(C(=O)NCCCN3CCN(c4ccc(F)cc4)CC3)ccc2c1=O | 37.9% (inactive) | 6.5% |
| COc1ccc(N2CCN(CCCNC(=O)CCCn3c(=O)[nH]c4ccsc4c3=O)CC2)cc1 | 7.7% (inactive) | 20.6% |
| OCc1nc2ccccc2n1CCCOc1ccccc1 | 6.7% (inactive) | 5.1% |
| CCOc1cccc(-c2nnc3n2N=C(c2cc(OC)ccc2OC)CS3)c1 | 0% (inactive) | 14.1% |
| COc1ccc(CCNC(=O)C2CCN(Cc3nc(-c4ccccc4C)oc3C)CC2)cc1OC | 0% (inactive) | 20% |
| Cc1oc(-c2ccc(Cl)cc2)nc1CN1CCC(C(=O)N2CCc3ccccc3C2)CC1 | 44.4% (inactive) | 17% |
| CCn1c(=O)cc(SCC(=O)NCCN2CCN(Cc3ccccc3)CC2)c2ccccc21 | 70.2% (active) | 6.85% |
| COc1ccc(-n2cc(-c3ccccc3)c3c(N4CCN(CCO)CC4)ncnc32)cc1 | 33.3% (inactive) | 9.55% |
| Cc1nc2nc(C)c(CCC(=O)NCCCN3CCN(c4cccc(Cl)c4)CC3)c(C)n2n1 | 27.9% (inactive) | 7.4% |
| CCc1ccc(NC(=O)NCCN2CCc3ccccc3C2)cc1 | 0% (inactive) | 8.75% |
| Cc1cc(C)c2c(=O)n(CC(=O)NCCCN3CCN(c4ccccc4F)CC3)sc2n1 | 20% (inactive) | 6.8% |
| O=C(Nc1nc(-c2ccccc2)cs1)C1CCCCN1S(=O)(=O)c1ccccc1 (stereo unspecified) | 0.4% (inactive) | 4.75% |
| CCN1CCN(CCNC(=O)C2CCCN(Cc3nc(-c4cccc(Cl)c4)oc3C)C2)CC1 (stereo unspecified) | 14.3% (inactive) | 32.2% |
| CCc1nn(C(C)C(=O)N2CCc3ccccc3C2)c(=O)c2cc3occc3n12 (stereo unspecified) | 5.5% (inactive) | 2.8% |
| COc1ccc(N2CCN(CCCNC(=O)C3CCCN(S(=O)(=O)c4cnc[nH]4)C3)CC2)cc1 (stereo unspecified) | 32.3% (inactive) | 4.05% |
| Nc1ccc(-c2nc3c(Cl)c(N)ccc3[nH]2)cc1 | 20.2% (inactive) | 4.7% |
| CCN1CCN(C(=O)C2CCN(Cc3nc(-c4cccc(Cl)c4)oc3C)CC2)CC1 | 16.7% (inactive) | 19.1% |
| Cc1oc(-c2cccc(Cl)c2)nc1CN1CCC(C(=O)NCCCN2CCCC2=O)CC1 | 15.1% (inactive) | 2.65% |
| COc1ccc(-c2cc(-c3ccc(F)cc3)nc(N3CCN(C)CC3)n2)cc1 | 33.3% (inactive) | 14.8% |

| SMILES | side scatter shift (at 100 µM) | side scatter shift (side scatter shift, at 10 µM) |
| --- | --- | --- |
| Cc1oc(-c2ccc(Cl)cc2)nc1CN1CCC(C(=O)NCCCN2CCCC2=O)CC1 | 11.8% (inactive) | 1.8% |
| COc1ccc(Nc2nc(N3CCCC3)c3ccccc3n2)cc1 | 14% (inactive) | 21.6% |
| CCCOc1ccc2nc(NC(=O)OC)[nH]c2c1 | 8.3% (inactive) | 2.95% |
| CCOC(=O)c1[nH]c(C)c(C(=O)N2CCc3ccccc32)c1C | 7.7% (inactive) | 15.4% |
| CCc1ccc(-c2nc(CN3CCC(C(=O)NCc4ccccc4OC)CC3)c(C)o2)cc1 | 12.2% (inactive) | 14.5% |
| COC(=O)c1ccccc1NC(=O)CN1CCC(n2nnc3cc(F)ccc32)CC1 | 25.9% (inactive) | 6.9% |
| CC1(C)CC(=O)c2cc(OCC(=O)NCCCN3CCN(c4ccccc4F)CC3)ccc2O1 | 27.3% (inactive) | 6.5% |
| Cc1cc(C)n2nc(SCC(=O)Nc3ccc(F)cc3)nc2n1 | 4% (inactive) | 2.8% |
| COc1ccc2c(c1)CCc1c(C(=O)Nc3cc(C)n(Cc4ccc(Cl)cc4)n3)noc1-2 | 37.2% (inactive) | 7.45% |
| CCC(=O)N(Cc1ccco1)c1nc(-c2cc(OC)ccc2OC)cs1 | 13.2% (inactive) | 9.2% |
| CCOC(=O)N1CCN(C(=O)CCc2c(C)nc3c(c(C)nn3-c3ccc(C)c(C)c3)c2C)CC1 | 0% (inactive) | 6.6% |
| Cc1ccccc1-c1nc(CN2CCC(C(=O)N3CCC(C(N)=O)CC3)CC2)c(C)o1 | 12% (inactive) | 10.9% |
| C=CCn1cc(C(=O)N2CCN(C)CC2)c(=O)c2cc(S(=O)(=O)N3CCCC3)ccc21 | 8.9% (inactive) | 1.6% |
| CCc1ccc(CNC(=O)CN2C(=O)COc3ccccc32)cc1 | 9% (inactive) | 5.7% |
| COC(=O)c1ccccc1S(=O)(=O)N(Cc1cc2cc3c(cc2[nH]c1=O)OCO3)C1CCCCC1 | 50% (inactive) | 8.05% |
| CC(C)CCNC(=O)C1CCN(c2nc3ccccc3o2)CC1 | 28.8% (inactive) | 7.65% |
| Cc1ccccc1-c1nc(CN2CCCC(C(=O)NCc3cccnc3)C2)c(C)o1 (stereo unspecified) | 13.7% (inactive) | 7.35% |
| CCN(CCNC(=O)C1CCN(Cc2nc(-c3ccc(Cl)cc3)oc2C)CC1)c1ccccc1 | 25% (inactive) | 26.4% |
| Cc1cccc(OCCn2c(=O)n(C)c3ccccc32)c1 | 26.7% (inactive) | 4.5% |
| Cn1c(=O)cc(SCC(=O)NCCCN2CCN(c3ccc(F)cc3)CC2)c2ccccc21 | 46.7% (inactive) | 8.35% |
| COc1ccc(-c2cc(C(F)(F)F)nc(N3CCN(Cc4ccccc4)CC3)n2)cc1OC | 51.3% (active) | 5.3% |

| SMILES | side scatter shift (at 100 µM) | side scatter shift (side scatter shift, at 10 µM) |
| --- | --- | --- |
| Cc1ccc(Oc2ccc(S(=O)(=O)N3CCOCC3)cc2C(N)=O)c(-n2nc3ccccc3n2)c1 | 20% (inactive) | 21.3% |
| C=CCn1c(=N)n(CC(O)COc2ccccc2OC)c2ccccc21 (stereo unspecified) | 13.8% (inactive) | 2.35% |
| COc1cccc(Oc2cnc(N)nc2-c2ccc(OC)cc2O)c1 | 22.2% (inactive) | 6.3% |
| CS(=O)(=O)c1nc(-c2cccs2)cc(C(F)(F)F)n1 | 52.8% (inactive) | 15.6% |
| N#C/C(=C\c1ccc(O)c(O)c1)C(=O)NCCCc1ccccc1 | 28.9% (inactive) | 7.05% |
| CC(=O)Nc1cc(C(=O)N2CCOCC2)ccc1S(=O)(=O)c1ccc(C)cc1 | 11.4% (inactive) | 2.95% |
| COC(=O)Nc1sccc1C(=O)Nc1sccc1C(=O)OC | 18.8% (inactive) | 8.85% |
| O=C(NCCCN1CCN(c2ccccc2F)CC1)C1CCC(=O)N1C1CCCC1 (stereo unspecified) | 5% (inactive) | 2.35% |
| COc1ccc(OC)c(N=Cc2c(O)[nH]c3ccccc23)c1 | 7.2% (inactive) | 6.1% |
| CC(C)(O)c1cn(-c2nonc2N)nn1 | 10.4% (inactive) | 5.4% |
| Cc1oc(-c2ccccc2F)nc1CN1CCC(C(=O)NC2CCCCCCC2)CC1 | 16.7% (inactive) | 9.45% |
| Cc1cc(N2CCN(C)CC2)nc2ccc(NC(=O)c3ccc4c(c3)OCO4)cc12 | 71.9% (active) | 24.6% |
| CCc1ccc(-c2nc(CN3CCCC(C(=O)O)C3)c(C)o2)cc1 (stereo unspecified) | 12.4% (inactive) | 9% |
| COc1ccc(-c2cc(C(F)(F)F)nc(N3CCN(C)CC3)n2)cc1 | 25% (inactive) | 13.6% |
| Cc1sc(CO)c(Sc2ccccc2)c1C(=O)O | 3.4% (inactive) | 2.85% |
| O=C(Cn1c(=O)[nH]c2ccsc2c1=O)NC1CCCCCC1 | 2.5% (inactive) | 5.85% |
| CCN1CCN(c2ncc(C(=O)Nc3cc(Cl)c(OC)cc3OC)c3ccccc23)CC1 | 53.7% (inactive) | 19.2% |
| COc1ccc(CCNC(=O)C2CCCN(Cc3nc(-c4cccc(Cl)c4)oc3C)C2)cc1OC (stereo unspecified) | 28.6% (inactive) | 3.85% |
| Cc1cccc(-c2nsc(SCC(=O)Nc3nccs3)n2)c1 | 68.1% (active) | 6.2% |
| CCc1ccc(-c2nc(CN3CCC(C(=O)NCc4ccco4)CC3)c(C)o2)cc1 | 20% (inactive) | 16.5% |
| CCCCCn1c(=N)n(CC(O)COc2ccccc2OC)c2ccccc21 (stereo unspecified) | 15% (inactive) | 25.1% |
